Where “and” joins values, the source holds several entries; their conditions need not be identical. Equal entries are not always repeated. The campaign covered roughly 300,000 compounds. About 37,000 (12%) were called active. This excerpt belongs to a sample that is enriched for actives. Unmarked numbers belong to inactive results. No stated cut-off is given here; in the data, active means max response mostly above about 13% (no sharp cut-off); inactive means mostly below about 14%.

The experiment is described as follows: Cycloheximide Counterscreen for Small Molecule Inhibitors of Shiga Toxin. Further: read at 38.3 µM for the half of the compounds with a filed dose; 0% is about no effect. The conditions noted are these: cell reporter, cycloheximide protein synthesis inhibition counterscreen; hits give high values. (Counterscreens check selectivity or assay interference.)
As for `Oc1[nH]c2ccc(Br)cc2c1N=Nc1nn[nH]n1`, the max response was 1.76%.

Take `CC(C)(C)OC(=O)CNC(=O)c1[nH]cnc1C(=O)N[C@@H](Cc1ccccc1)C(=O)OCc1ccccc1`: the max response is -1.14%.

With `CCc1ccc(CN(C)Cc2nc(Cc3ccccc3)no2)nc1`, the max response was 0.562%.

`C/C(=N\NC(=O)COc1c(C)cccc1C)c1cccs1`: the max response is 6.57%.

As for `O=C(O)COc1ccc(-c2nccc(-c3cccs3)n2)cc1`, the max response is -3.38%.

For `Cc1ccc(SCC(CC(C)C)N2CCN(CCc3ccccc3)CCC2=O)cc1` (stereo unspecified), the max response was 40% (active).

As to `COC(=O)c1ccc(NC(=O)CSc2nc(N)c(NC(=O)c3ccc(Br)o3)c(=O)[nH]2)cc1`, the max response was 9.86%.

For `Cc1cc2cc(CNC(=O)c3ccc(S(=O)(=O)N4CCOCC4)cc3)ccc2[nH]1`, the max response is -2.1%.

As for `COCC(=O)N1CCCC(C(=O)c2ccc(C(F)(F)F)cc2)C1` (stereo unspecified), the max response is 2.21%.

Consider `CCCc1cc(=O)[nH]c(SCC(=O)c2cc(C)n(CCC)c2C)n1`, for which the max response was 7.55%.

For the molecule `COc1ccc(NC(=O)COC(=O)c2ccncc2)c(OC)c1`, the max response was 0.0404%.

Turning to `Cc1cc(C)nc(SC2CCCCC2NS(=O)(=O)c2ccc(Cl)cc2)n1` (stereo unspecified), the max response is -1.57%.

As to `c1ccc(Nc2nc(N3CCOCC3)c3ccccc3n2)cc1`, the max response was 3.89%.

For `CCOc1ccc(N2C(=O)CC(N(CCc3ccc(OC)c(OC)c3)C(=S)Nc3ccccc3)C2=O)cc1` (stereo unspecified), the max response is 8.04%.

For the molecule `Cn1nccc1C(=O)N1CCCC(C(=O)c2ccc(Oc3ccccc3)cc2)C1` (stereo unspecified), the max response is -1.23%.

Consider `CC(=O)Nc1ccc(S(=O)(=O)Nc2ccc(-c3ccc4nnc(C)n4n3)cc2)cc1`, for which the max response was -1.66%.

Take `Cn1c(=O)c2c(nc(NCCNC(=O)c3ccco3)n2Cc2ccccc2F)n(C)c1=O`: the max response was -1.04%.

Regarding `Cc1cc2oc(C(=O)Nc3c(C)n(C)n(-c4ccccc4)c3=O)c(C)c2cc1Cl`, the max response was -5.74%.

As to `CCOc1ccc(NS(=O)(=O)c2cc(C)c(C)cc2C)cc1`, the max response is 0.868%.

In the case of `O=C(NC1=NCCS1)[C@H](Cc1ccccc1)N1C(=O)c2ccccc2C1=O`, the max response is -2.74%.

For the molecule `Cc1c(C)n(Cc2ccc(Cl)cc2)c2ccc(C(=O)NCCCN3CCOCC3)cc12`, the max response was -6.61%.

Turning to `Cc1ccc(CSc2nsc(C)c2C#N)cc1`, the max response was 22% (active).

With `Cc1ccc(-n2nc(C)c(/C=N/NC(=O)c3cccs3)c2Cl)cc1`, the max response was 41.5% (active).

`CCOc1cccc(/C=N/NC(=S)NCCN2CCOCC2)c1O`: the max response is 9.08%.

In the case of `O=C(N/N=C/c1sc(N2CCCCC2)nc1-c1cccs1)c1cccnc1`, the max response was 20.6% (active).

For `COc1ccc(Nc2ncnc3sc(C)cc23)cc1`, the max response was 41% (active).

`O=C(CCl)NNc1nc(-c2ccccc2)c2cc(Cl)ccc2n1`: the max response was -5.34%.

Turning to `CC1CN(C(=S)Nc2ccc(S(N)(=O)=O)cc2)CC(C)O1` (stereo unspecified), the max response was -1.03%.

`Cc1cc(C)cc(NC(=O)CCN2C(=O)c3ccccc3C2=O)c1`: the max response is 7.24%.

For `COc1ccc(Br)cc1C(=O)NC(=S)Nc1cc(-c2nc3ccccc3[nH]2)ccc1C`, the max response was 24.4%.

On to `Cc1ccccc1CCNC(=O)C1CCC(=O)N(Cc2ccc(Cl)cc2)C1` (stereo unspecified), for which the max response was 6.9%.

For the molecule `COc1ccc(NC(=O)c2cccc(Cl)c2)c[n+]1[O-]`, the max response was -3.34%.

Turning to `COc1cc(C(=O)NNC(=O)c2ccc(S(=O)(=O)N3CCCCC3)cc2)cc(OC)c1OC`, the max response is -1.13%.

Consider `CC(C)[C@H](NC(=O)N1c2ccccc2NC(=O)[C@@H]1C(C)C)C(=O)N[C@H](C(=O)O)c1ccccc1`, for which the max response was 5.5%.

Take `COc1ccc2c(c1)c(=O)c(C(=O)c1ccc(Cl)cc1)cn2CC(=O)Nc1ccc(F)cc1`: the max response was -2.23%.

Turning to `Brc1ccc(Nc2c3c(nc4ncnn24)CCC3)cc1`, the max response was -7.39%.

`Cc1cnc(NC(=O)CSc2nnc(C)s2)s1`: the max response is 20.1%.

For the molecule `COCCCNS(=O)(=O)c1cccc(S(=O)(=O)c2cccc(S(=O)(=O)NCCCOC)c2)c1`, the max response was -2.51%.

Turning to `COc1cccc(OC)c1OCCN1CCN(C(=O)c2ccco2)CC1`, the max response was -3.58%.

Turning to `C=CCc1cc(C)ccc1OCCCn1ccnc1`, the max response was -0.408%.

Regarding `Cc1nn(Cc2ccc(Cl)c(Cl)c2)c(C)c1NC(=O)c1cc(C2CC2)on1`, the max response is -1.12%.

For the molecule `O=C1NC(Nc2nc3ccccc3s2)(C(F)(F)F)C(=O)N1C1CCCCC1` (stereo unspecified), the max response is 0.879%.

`Cc1cc(C)nc(S/C=C/C(=O)c2ccccc2)n1`: the max response was 109% (active).

For `Cc1csc(SCC(=O)Nc2sccc2C#N)n1`, the max response was 2.13%.

With `O=S(=O)(Nc1cccc(-n2cnnn2)c1)c1cnc(Cl)c(Cl)c1`, the max response was 4.36%.

Consider `CC(=O)N1CCN(c2ccccc2NC(=S)NC(=O)c2cc3ccccc3o2)CC1`, for which the max response is -8.35%.

In the case of `Cc1cccc(-c2nc3c(c(SCC(=O)N4CCOCC4)n2)CCCC3)c1`, the max response is -3.15%.

Take `COc1cc(NS(=O)(=O)c2ccccc2)ccc1-n1nc(C)cc1C`: the max response was -2.43%.

As for `CCN(CC(=O)NCc1ccco1)S(=O)(=O)c1ccc(F)cc1`, the max response is -3.33%.

For `COc1cccc(CNC(=O)CCC2CCCN(C(=O)c3ccc(F)c(Cl)c3)C2)c1` (stereo unspecified), the max response is 0.816%.

Regarding `Cc1ccc(/C=C2\SC(=S)N(CCC(=O)Nc3ccc(O)cc3)C2=O)cc1`, the max response is 0.318%.

For the molecule `COc1cccc(NC(=S)NCc2ccccn2)c1`, the max response is 72.3% (active).

For the molecule `CCc1nn(CCCC(=O)NCc2ccc(C)cc2)c(=O)c2cc3occc3n12`, the max response was 9.5%.

On to `CCCCCCNS(=O)(=O)c1ccccc1Br`, for which the max response was -2.52% and 6.23%.

In the case of `CCOC(=O)c1c(N)nn(C(=O)c2ccccc2)c1-c1ccccc1`, the max response is -1.7%.

For the molecule `COc1ccc(-c2cc3n(n2)CCc2nc4ccccc4n2-3)cc1`, the max response is 9.75% (active).

For the molecule `Cc1cnc(NC(=O)C2CCCC2)s1`, the max response is 23.2% (active).

In the case of `O=C(Nc1ccc(Cl)cn1)c1ccc2c(c1)OCCO2`, the max response was 37.5% (active).

In the case of `CC(C)(C)C1CCC(=NNC(=O)c2ccc(Br)o2)CC1` (stereo unspecified), the max response was 35.2% (active).

For the molecule `Cc1ccc2cc(/C=N/Nc3ccc(C(=O)O)cc3)c(Cl)nc2c1`, the max response is 33.1% (active).

Turning to `N#C/C(=C\c1cccnc1)C(=O)Nc1ccc(SC(F)F)cc1`, the max response is -2.71%.

(Values after PubChem BioAssay AID2314 (National Center for Advancing Translational Sciences (NCATS), 2010).)
